Yeast superoxide = reduction of superoxide in aged yeast, primary screen, HTS | AID 2690, 2010 | S. cerevisiae aged cells, superoxide DHE fluorescence; hits give low values | actives 0.18% (n = 330,000) | superoxide response (% of plate mean), % at 10 µM;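 active = superoxide response under a set limit, about three screen SD below normal, cut at about 65% in these data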;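 note: yeast aged for seven days with compound at 30 °C before DHE staining; 100% = average MFI of all compound-treated wells on the plate with controls excluded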
HGIII-sPLA2 inh = human group III sPLA2 inhibitors, primary screen, biochemical, QFRET, BODIPY PC-A2 liposome substrate; inhibition, % at 12.2 µM; actives 0.56% (n = 370,000); Group 3 secretory phospholipase A2 (Homo sapiens), Q9NZ20; QFRET BODIPY PC-A2 liposome hydrolysis, fluorescence; AID 743126, 2013;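 active = inhibition above mean plus 3 SD of compounds lying within the high and low control bounds, cut at about 19% in these data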;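 note: 0% = median of test compound wells and 100% = no enzyme DMSO wells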
AHR act = AHR activators, primary screen, cell-based, luminescence, luciferase reporter, human | AHR-responsive luciferase reporter cells | activation, % at 5 µM | actives 2.5% (n = 320,000) | AID 2796, 2010; in the data active = activation above about 47%;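 note: 0% = vehicle wells and 100% = reference agonist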
PLC-beta3 inh = human PLC-beta3 inhibitors, primary screen, biochemical, fluorescence; actives 0.18% (n = 370,000); inhibition, % at 12.2 µM; Purified PLC-beta3, fluorogenic substrate; 1-phosphatidylinositol 4,5-bisphosphate phosphodiesterase beta-3 (Homo sapiens), Q01970; in the data active = inhibition above about 11%;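 note: 0% = median of compound wells on plate and 100% = full blocker control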
Target sequence (Q01970 whole entry, looked up): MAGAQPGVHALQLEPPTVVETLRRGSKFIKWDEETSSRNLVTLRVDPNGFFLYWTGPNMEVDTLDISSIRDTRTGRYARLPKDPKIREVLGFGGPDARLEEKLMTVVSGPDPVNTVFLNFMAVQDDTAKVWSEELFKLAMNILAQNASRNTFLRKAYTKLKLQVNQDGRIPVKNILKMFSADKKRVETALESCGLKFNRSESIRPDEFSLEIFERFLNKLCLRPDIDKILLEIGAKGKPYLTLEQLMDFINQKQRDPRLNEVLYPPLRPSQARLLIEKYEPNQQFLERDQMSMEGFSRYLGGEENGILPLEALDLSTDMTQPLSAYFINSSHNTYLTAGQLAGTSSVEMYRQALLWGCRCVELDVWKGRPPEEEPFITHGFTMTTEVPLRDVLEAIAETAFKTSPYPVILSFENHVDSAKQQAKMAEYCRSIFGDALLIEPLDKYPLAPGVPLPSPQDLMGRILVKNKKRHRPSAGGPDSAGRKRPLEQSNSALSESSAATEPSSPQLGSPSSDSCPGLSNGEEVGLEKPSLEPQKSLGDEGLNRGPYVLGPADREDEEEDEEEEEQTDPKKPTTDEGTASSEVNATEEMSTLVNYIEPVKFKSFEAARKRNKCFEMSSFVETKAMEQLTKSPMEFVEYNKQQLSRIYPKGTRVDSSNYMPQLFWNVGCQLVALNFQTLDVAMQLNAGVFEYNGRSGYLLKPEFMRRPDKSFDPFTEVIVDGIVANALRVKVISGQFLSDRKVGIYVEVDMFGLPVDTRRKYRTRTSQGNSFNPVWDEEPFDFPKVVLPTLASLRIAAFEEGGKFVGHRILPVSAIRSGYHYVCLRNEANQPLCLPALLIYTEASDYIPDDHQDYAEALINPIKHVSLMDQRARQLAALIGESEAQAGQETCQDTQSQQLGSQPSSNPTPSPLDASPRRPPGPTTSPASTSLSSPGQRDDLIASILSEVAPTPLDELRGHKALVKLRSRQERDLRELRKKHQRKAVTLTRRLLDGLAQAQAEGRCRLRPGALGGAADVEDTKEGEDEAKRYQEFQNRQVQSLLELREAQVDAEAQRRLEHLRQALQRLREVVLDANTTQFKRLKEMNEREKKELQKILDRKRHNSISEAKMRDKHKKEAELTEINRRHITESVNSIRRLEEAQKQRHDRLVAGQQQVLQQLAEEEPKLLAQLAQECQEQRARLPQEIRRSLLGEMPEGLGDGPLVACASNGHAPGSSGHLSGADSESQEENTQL
HIF activator = HIF pathway transcriptional activators, primary screen, cell-based, U2OS HRE-luciferase, luminescence | U2OS HRE-luciferase reporter; normalized: DMSO 0%, desferrioxamine 100% | activation, % at 7.5 µM (by protocol) | actives 0.32% (n = 300,000) | AID 1910, 2009;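 active = mean activation of at least 10% of the iron chelator positive control signal, with at least half of replicates also reaching 10%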
PLCg1 inh = PLC-gamma1 enzyme inhibitors, primary screen, biochemical, fluorescence, purified enzyme; fluorogenic substrate; actives 0.84% (n = 370,000); 1-phosphatidylinositol 4,5-bisphosphate phosphodiesterase gamma-1 (Homo sapiens), P19174; inhibition, % at 12.2 µM; AID 720700, 2013; in the data active = inhibition above about 9.5%
sPLA2 confirm = human group III sPLA2 inhibitors, confirmation, biochemical, QFRET, triplicate. shares compounds with HGIII-sPLA2 inh. inhibition, % at 12.2 µM. AID 743280, 2014. actives 34% (n = 2,000). recombinant hGIII-sPLA2, BODIPY PC-A2 QFRET fluorescence;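 active = mean inhibition across triplicates above the hit cutoff set in the earlier primary screen, cut at about 19% in these data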;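 note: 0% = enzyme with DMSO and 100% = DMSO wells lacking enzyme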
BODIPY interf = 535nm fluorescence optical interference, confirmation, artefact control for HGIII-sPLA2 inhibitor project, biochemical, QFRET. shares compounds with HGIII-sPLA2 inh. BODIPY FL product fluorescence interference. inhibition, % at 12.2 µM. actives 8.5% (n = 2,000). AID 743282, 2014;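 active = average inhibition above the solvent-only control mean plus 3 SD, cut at about 6% in these data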;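 note: 0% = DMSO with substrate plus product and 100% = DMSO with substrate alone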
535nm interf DR = 535nm fluorescence optical interference, dose response, artefact control for HGIII-sPLA2 inhibitor project, biochemical, QFRET; IC50, µM; AID 743455, 2014; 240 tested, under 10 active; shares compounds with HGIII-sPLA2 inh; BODIPY FL product fluorescence interference, cell-free;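 active = IC50 at or below 10 µM; inactive = IC50 above 10 µM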
The depositor's hits bear a star. In the library only some 3.9% were active in any assay of this set; here they are far more common.

For Cc1cccc(-c2cccc3c4c([nH]c23)[C@@H]2C[C@H](N(C)C(=O)Nc3ccccc3)[C@H]([C@H](C)O)CN2CC4)c1 the results were HGIII-sPLA2 inh -1, PLC-beta3 inh -48 and PLCg1 inh -44.
Screening COc1ccc(NC(=O)CN2CCCCCC2)cc1OC returned Yeast superoxide 101, HGIII-sPLA2 inh 6, AHR act 1, PLC-beta3 inh 3, HIF activator -2 and PLCg1 inh 0.
CSCCC(NC(=O)c1ccccc1)C(=O)NCCCSc1ccccc1 (stereo not given) was read as Yeast superoxide 94, HGIII-sPLA2 inh 2, AHR act -1, PLC-beta3 inh -6 and PLCg1 inh 1.
For C[C@@H]1COc2cc(N3CCOCC3)ccc2S(=O)(=O)N1 the results were HGIII-sPLA2 inh 1, PLC-beta3 inh 3 and PLCg1 inh 4.
CCC(=O)N(CC(=O)Nc1sc(C)c(C)c1C(N)=O)C1CCCCC1 was read as Yeast superoxide 92, HGIII-sPLA2 inh 19*, AHR act 2, PLC-beta3 inh -3, HIF activator 0, PLCg1 inh 7, sPLA2 confirm -4 and BODIPY interf -3.
O=C(NNC(=S)Nc1ccc(F)cc1)c1cccc([N+](=O)[O-])c1 was read as Yeast superoxide 110, HGIII-sPLA2 inh 25*, AHR act 5, PLC-beta3 inh -7, HIF activator 1, PLCg1 inh -1, sPLA2 confirm 31* and BODIPY interf 0.
Screening S=c1[nH]nc(-c2ccc(Cl)cc2)n1-c1ccc2c(c1)OCCO2 returned Yeast superoxide 108, HGIII-sPLA2 inh 21*, AHR act 7, PLC-beta3 inh -8, HIF activator 0, PLCg1 inh -11, sPLA2 confirm 32*, BODIPY interf 1 and 535nm interf DR >122.
Screening Cc1cc(N(C)C)ccc1N=Nc1ccc2ncccc2c1 returned Yeast superoxide 86, HGIII-sPLA2 inh 23*, AHR act 41, PLC-beta3 inh -5, HIF activator 1, PLCg1 inh 4, sPLA2 confirm 23* and BODIPY interf 2.
`COc1ccc(OC)c(CNn2c(-c3ccccc3F)nc3ccccc3c2=O)c1` gave Yeast superoxide 95, HGIII-sPLA2 inh -4, AHR act 20, PLC-beta3 inh -2, HIF activator 0 and PLCg1 inh -1.
For NC(=O)c1c(N)[nH]c(C(=O)c2ccccc2)c1-c1ccccc1Cl the results were HGIII-sPLA2 inh 4, PLC-beta3 inh -9 and PLCg1 inh -11.
`CC(=O)/C=N/Nc1ccccc1` gave Yeast superoxide 87, HGIII-sPLA2 inh 3, AHR act -5, PLC-beta3 inh 7, HIF activator 0 and PLCg1 inh 4.
Screening Cc1ccc(Cn2c(=O)c3c(nc4n3CCCN4Cc3ccccc3)n(C)c2=O)cc1 returned Yeast superoxide 96, HGIII-sPLA2 inh 73*, AHR act 1, PLC-beta3 inh 10, HIF activator 0, PLCg1 inh 4, sPLA2 confirm 7 and BODIPY interf -17.
For CCOc1ccc(NC(=O)c2cc3ccccc3cc2O)cc1 the results were Yeast superoxide 95, HGIII-sPLA2 inh -40, AHR act -2, PLC-beta3 inh -154, HIF activator 2 and PLCg1 inh -112.
`Oc1cccc2ccc(/C=C/c3ccccc3Br)nc12` gave Yeast superoxide 109, HGIII-sPLA2 inh 26*, AHR act 28, PLC-beta3 inh -20, HIF activator -3, PLCg1 inh -16, sPLA2 confirm 6 and BODIPY interf -1.
CN(C)c1ccc(Nc2ccc([N+](=O)[O-])cn2)cc1 was read as Yeast superoxide 86, HGIII-sPLA2 inh 39*, AHR act 37, PLC-beta3 inh 2, HIF activator -26, PLCg1 inh 8, sPLA2 confirm 44* and BODIPY interf 6.5*.
`COc1ccc(C(=O)N2C=Cc3ccccc3C2C(N)=O)cc1` (stereo not given) gave HGIII-sPLA2 inh 9, PLC-beta3 inh -4 and PLCg1 inh 3.
`Cc1cc2c(SCC(=O)NCC3CCCO3)ncnc2s1` (stereo not given) gave HGIII-sPLA2 inh 1, PLC-beta3 inh -4, HIF activator 0 and PLCg1 inh 1.
COc1ccc(C(=O)N/N=C/c2cc3ccccc3[nH]c2=S)cc1 was read as Yeast superoxide 84, HGIII-sPLA2 inh 44*, AHR act 57*, PLC-beta3 inh -13, HIF activator -49, PLCg1 inh -10, sPLA2 confirm 35* and BODIPY interf 10*.
CNC(=S)/N=C(\Nc1ccc(C)cc1)c1ccccc1 was read as Yeast superoxide 103, HGIII-sPLA2 inh 21*, AHR act 1, PLC-beta3 inh 5, HIF activator 2, PLCg1 inh 5, sPLA2 confirm 19 and BODIPY interf -7.
For Cc1nn(-c2ccccc2)c(C)c1/C=N\N1CCN(Cc2ccccc2Cl)CC1 the results were HGIII-sPLA2 inh -1, PLC-beta3 inh 2 and PLCg1 inh 1.
`COc1ccc(/C(C)=N/NC(=S)NCCc2ccccc2)c(O)c1` gave Yeast superoxide 110, HGIII-sPLA2 inh 44*, AHR act 6, PLC-beta3 inh -71, HIF activator 0, PLCg1 inh -39, sPLA2 confirm 7 and BODIPY interf 8.2*.
Cc1ccc2c(c1)[nH]c1c(=O)n(CCCN3CCOCC3)cnc12 was read as Yeast superoxide 100, HGIII-sPLA2 inh 2, AHR act 35, PLC-beta3 inh -3, HIF activator 1 and PLCg1 inh -3.
Screening O=C(N[C@@H](Cc1cccnc1)C(=O)N1CCC[C@H]1C(=O)NC1CCCC1)c1cccs1 returned HGIII-sPLA2 inh 15, PLC-beta3 inh -2 and PLCg1 inh 1.

Screens as filed in PubChem.
